The values that follow come from PubChem BioAssay (NCATS).

Structures are written as SMILES. Records with an inconclusive call do not appear. Entries that show only a call come without a potency. The source made the active and inactive calls. Unless noted, calls follow the shape of the dose curve; as a rule, active = well fitted curve in the direction sought with a large enough effect; inconclusive = small, poorly fitted or top-dose-only effect, or another doubt; inactive = no such curve, though single readings can be large; an effect the other way counts as inactive or inconclusive. Peptide text beside a SMILES is read from it.

ATP-dependent DNA helicase Q1 (Homo sapiens), sequence (P46063 whole entry, looked up): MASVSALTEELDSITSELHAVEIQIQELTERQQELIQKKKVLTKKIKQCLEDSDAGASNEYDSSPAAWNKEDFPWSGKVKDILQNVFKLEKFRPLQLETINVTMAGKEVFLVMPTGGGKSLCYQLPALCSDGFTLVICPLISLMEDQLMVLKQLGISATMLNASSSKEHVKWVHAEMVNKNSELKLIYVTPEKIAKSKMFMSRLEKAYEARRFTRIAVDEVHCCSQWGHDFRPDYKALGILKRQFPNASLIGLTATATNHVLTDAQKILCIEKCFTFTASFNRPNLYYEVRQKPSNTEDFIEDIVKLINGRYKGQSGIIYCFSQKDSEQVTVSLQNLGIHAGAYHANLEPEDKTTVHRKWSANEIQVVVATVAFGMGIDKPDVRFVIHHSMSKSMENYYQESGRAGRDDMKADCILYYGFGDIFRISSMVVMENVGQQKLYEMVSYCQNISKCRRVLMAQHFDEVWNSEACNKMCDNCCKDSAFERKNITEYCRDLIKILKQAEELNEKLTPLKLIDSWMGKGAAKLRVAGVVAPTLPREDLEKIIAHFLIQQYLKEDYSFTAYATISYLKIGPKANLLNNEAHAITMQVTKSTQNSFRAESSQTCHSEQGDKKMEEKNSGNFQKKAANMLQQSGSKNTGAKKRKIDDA

Tested on in one experiment: not listed separately
The experiment can be described thus: qHTS for differential inhibitors of proliferation of Plasmodium falciparum line W2 (AID 1883).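 Also: potency is read from the fitted curve at half-maximal effect; parasites grown with compound for 72 h before lysis and staining.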 The conditions noted are these: Potency: Plasmodium falciparum W2 proliferation inhibition; series mostly up to 28.7 µM. In general terms: qHTS replaces the single test concentration by a dilution series.
In the case of `COc1ccccc1N1CCN(CCN(C(=O)C2CCCCC2)c2ccccn2)CC1`, the Potency was 7.94 µM (active).
For the compound `O=C1NC(=O)C(c2ccccc2[N+](=O)[O-])=C1Nc1ccc(O)c(Cl)c1`, the Potency is 17.8 µM (active).
Same read-out and setting: next, `Cc1cccc(C#Cc2ccccc2)n1`: 12.6 µM (active); `O=c1c(O)c(-c2cc(O)c(O)c(O)c2)oc2cc(O)cc(O)c12`: 14.1 µM (active).
In the case of `CNC[C@H](O)c1ccc(O)c(O)c1`, the Potency was 14.1 µM (active).
On the same count and under the same terms, next, `COc1cc2nc(N3CCN(C(=O)C4CCCO4)CC3)nc(N)c2cc1OC` (stereo unspecified): 11.2 µM (active).
The same measure, in the same setting: next, `CN(C)CCCC1(c2ccc(F)cc2)OCc2cc(C#N)ccc21` (stereo unspecified): 2.24 µM (active); `OC(CN1CCN(c2cccc(Cl)c2)CC1)C(c1ccccc1)c1ccccc1` (stereo unspecified): 10 µM (active); `O=C1c2ccccc2-c2n[nH]c3cccc1c23`: 7.94 µM (active).

Tested on in the next experiment: not listed separately
The experiment can be described thus: qHTS Assay for Identification of Small Molecule Inducers of Hypoxia Response (AID 2120; active = well fitted curve in the direction sought with a large enough effect in the signal ratio, with a control signal flat, not every such curve was filed as active; the % refers to the signal ratio). Conditions: hypoxia response reporter cells, beta-lactamase ratio readout; series mostly up to 104 µM. In a few lines: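 Reporter induction read as the CCF4 blue/green (460nm/530nm) emission ratio after 2.5 h dye loading at room temperature. ME-180 HRE-beta-lactamase cells received titrated compounds for 17 h at 37 degrees Celsius; AC50 values derived.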
Take `c1ccc2[nH]c(-c3cscn3)nc2c1`: the outcome was inactive.
Turning to `CCCCC(CC)COC(=O)C(C#N)=C(c1ccccc1)c1ccccc1` (stereo unspecified), the outcome was inactive.
Still for that read-out and setting: then `Nc1ccc(S(N)(=O)=O)cc1`, with “inactive”; and `COC(=O)[C@H](Cc1ccccc1)NC(=O)[C@@H](N)CC(=O)O` (H-Asp-Phe-OMe), with “inactive”; and `CS(=O)(=O)OCCCCOS(C)(=O)=O`, with “inactive”.
On the same count and under the same terms, next, `Cc1cc(O)c2c(c1)C(=O)c1cc(O)cc(O)c1C2=O`: “inactive”; `NS(=O)(=O)c1cc(C(=O)O)c(NCc2ccco2)cc1Cl`: “inactive”.

The next experiment deals with Ferritin light chain (Equus caballus) (UniProt P02791). The experiment can be described thus: qHTS Validation Assay for Identification of Novel General Anesthetics (AID 2323). The conditions noted are these: horse apoferritin, anesthetic-site fluorescent probe displacement; series mostly up to 76.9 µM. In a few lines:
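Fluorescence at 535 nm (excitation 380 nm) reported loss of 1-AMA binding to horse-spleen apoferritin (10 uM) in PBS with 50% saturated 1-aminoanthracene, after 10 min room-temperature incubation with compound; values from Hill fits of normalized response.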
Take `COc1ccccc1N1CCN(CCN(C(=O)C2CCCCC2)c2ccccn2)CC1`: the Potency entry was “inactive”.
With `Cc1c(OCC(F)(F)F)ccnc1CS(=O)c1nc2ccccc2[nH]1` (stereo unspecified), the Potency result was “inactive”.
The same measure, in the same setting: then `O=C(NCC1CCCCN1)c1cc(OCC(F)(F)F)ccc1OCC(F)(F)F` (stereo unspecified), with “inactive”; and `O=C1NC(=O)C(c2ccccc2[N+](=O)[O-])=C1Nc1ccc(O)c(Cl)c1`, with “inactive”.
As for `O=c1cc(N2CCOCC2)oc2c(-c3ccccc3)cccc12`, the Potency entry is “inactive”.
As for `O=c1c(O)c(-c2cc(O)c(O)c(O)c2)oc2cc(O)cc(O)c12`, the Potency result was “inactive”.
For `CNC[C@H](O)c1ccc(O)c(O)c1`, the Potency entry is “inactive”.
Turning to `COc1cc2nc(N3CCN(C(=O)C4CCCO4)CC3)nc(N)c2cc1OC` (stereo unspecified), the Potency result is “inactive”.
On the same count and under the same terms, then `OC(CN1CCN(c2cccc(Cl)c2)CC1)C(c1ccccc1)c1ccccc1` (stereo unspecified), with “inactive”; and `Cc1nc2n(c(=O)c1CCN1CCC(c3noc4cc(F)ccc34)CC1)CCCC2`, with “inactive”.

The next experiment deals with ATP-dependent DNA helicase Q1 (Homo sapiens) (UniProt P46063). As to the kind of experiment: qHTS Validation Assay for Inhibitors of RecQ-Like Dna Helicase 1 (RECQ1) (AID 2353). Also: potency is read from the fitted curve at half-maximal effect. The conditions noted are these: recombinant RECQ1 helicase DNA unwinding assay; series mostly up to 25.6 µM. The gist of the method:
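RECQ1T1 50 nM; forked duplex (20 bp + 30-nt ss tails) 200 nM, ATP 2 mM final; pH 8.0, 2 mM MgCl2, 2.5 ug/ml poly(dI-dC); 15 min compound preincubation; discontinuous kinetic read over 2 h at RT.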
In the case of `COc1ccccc1N1CCN(CCN(C(=O)C2CCCCC2)c2ccccn2)CC1`, the Potency result was “inactive”.
Still for that read-out and setting: then `Cc1c(OCC(F)(F)F)ccnc1CS(=O)c1nc2ccccc2[nH]1` (stereo unspecified), with “inactive”; and `O=C(NCC1CCCCN1)c1cc(OCC(F)(F)F)ccc1OCC(F)(F)F` (stereo unspecified), with “inactive”; and `O=C1NC(=O)C(c2ccccc2[N+](=O)[O-])=C1Nc1ccc(O)c(Cl)c1`, with “inactive”.
On the same count and under the same terms, next, `CC(=O)N1CCN(c2ccc(OC[C@H]3CO[C@](Cn4ccnc4)(c4ccc(Cl)cc4Cl)O3)cc2)CC1`: “inactive”; `O=c1cc(N2CCOCC2)oc2c(-c3ccccc3)cccc12`: “inactive”; `Cc1cccc(C#Cc2ccccc2)n1`: “inactive”.
Turning to `O=c1c(O)c(-c2cc(O)c(O)c(O)c2)oc2cc(O)cc(O)c12`, the Potency is 0.891 µM (active).
`CNC[C@H](O)c1ccc(O)c(O)c1`: the Potency entry was “inactive”.
For `COc1cc2nc(N3CCN(C(=O)C4CCCO4)CC3)nc(N)c2cc1OC` (stereo unspecified), the Potency entry was “inactive”.
On to `CN(C)CCCC1(c2ccc(F)cc2)OCc2cc(C#N)ccc21` (stereo unspecified), for which the Potency result is “inactive”.
Turning to `OC(CN1CCN(c2cccc(Cl)c2)CC1)C(c1ccccc1)c1ccccc1` (stereo unspecified), the Potency entry was “inactive”.
On the same count and under the same terms, then `O=C1c2ccccc2-c2n[nH]c3cccc1c23`, with “inactive”; and `Cc1cc(O)c2c(c1)C(=O)c1cc(O)cc(O)c1C2=O`, with “inactive”.
For `Cc1nc2n(c(=O)c1CCN1CCC(c3noc4cc(F)ccc34)CC1)CCCC2`, the Potency entry was “inactive”.
